IDE exosite inh = displaces the probe from the exo-site of human IDE; z-score at 20 µM; actives 6.3% (n = 17,000); purified IDE, FL-6b probe fluorescence polarization; hits give low values;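 active = z-score of -3 or lower, meaning strong loss of probe binding signal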;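 also: His-tagged human IDE residues 42-1019 made in E. coli with 30 nM FL-6b probe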
An asterisk follows results filed as active. This is one part of a sample in which hits are shown more often than they occur.

SMILES | IDE exosite inh
CN1CCCCN2[C@H](C1)[C@H](c1ccc(C#Cc3ccccc3F)cc1)[C@@H]2CO | -3.9*
COCC(=O)N1[C@@H](CO)[C@@H]2c3ccccc3NC[C@@H]21 | 2.8
CCC(=O)N1[C@H](CNC(=O)COC)[C@H](c2ccc(-c3ccccc3)cc2)[C@@H]1CO | -2.8
N#C[C@@H]1[C@@H](c2ccccc2-c2cccc(F)c2)[C@H](CO)N1C(=O)C1CCC1 | 2.6
C[C@H]1CN([C@@H](C)CO)C(=O)c2ccccc2-c2ccccc2CO[C@@H]1CN(C)C(=O)Nc1ccc(-c2ccccc2)cc1 | 1.1
CO[C@H]1CN(C)C(=O)c2cc(NC(=O)c3ccc(F)cc3)ccc2OC[C@@H](C)N(C(=O)CC2CC2)C[C@@H]1C | 0.6
C/C=C/c1ccc([C@H]2[C@@H](CO)N(C(=O)CC)[C@@H]2CN(C)C(=O)NC(C)C)cc1 | 1.9
Cc1ccccc1S(=O)(=O)N1CC(=O)N2[C@H](C1)[C@@H](c1ccc(C#CC3CC3)cc1)[C@@H]2CO | -0.15
Cc1ccc(-c2ccc([C@@H]3[C@@H](CO)N4C(=O)CN(C(=O)c5cccnc5)C[C@H]34)cc2)cc1 | -0.43
COc1ccccc1NC(=O)N1CC(=O)N2[C@H](C1)[C@H](c1ccc(-c3ccc(F)cc3)cc1)[C@@H]2CO | 2.2
C[C@@H]1CN([C@@H](C)CO)C(=O)c2cc(N(C)C)ccc2O[C@H]1CN(C)Cc1ccc(Oc2ccccc2)cc1 | -0.56
O=C(Nc1ccc(F)cc1)N1CC(=O)N2[C@H](CO)[C@H](c3ccc(C#CC4CC4)cc3)[C@H]2C1 | 0.55
COCC(=O)N1CCCCN2[C@H](CO)[C@H](c3ccc(C#Cc4ccc(OC)cc4)cc3)[C@@H]2C1 | -8.5*
CO[C@H]1CN(C)C(=O)c2cccc(C#N)c2OCC[C@@H]2CC[C@@H](OC)[C@H](CN(C)C(=O)[C@@H]1C)O2 | 1.2
COc1ccccc1NC(=O)C[C@H]1CC[C@H]2[C@@H](COc3ccc(NS(C)(=O)=O)cc3C(=O)N2C)O1 | -6.1*
COc1cccc(NC(=O)N2CC(=O)N3[C@@H](CO)[C@H](c4ccc(C5=CCCC5)cc4)[C@@H]3C2)c1 | 3.1
Cn1cnc(S(=O)(=O)N2C[C@@H](O)COC[C@@H]3O[C@@H](CC(=O)NCc4cccc(F)c4)CC[C@H]32)c1 | -0.2
CS(=O)(=O)N1CC(=O)N2[C@H](CO)[C@@H](c3ccc(C#CCc4ccccc4)cc3)[C@@H]2C1 | 0.32
C[C@@H]1CN([C@@H](C)CO)C(=O)CCCn2nncc2CO[C@H]1CN(C)C(=O)Nc1ccc2c(c1)OCCO2 | -1.1
CCC(=O)N1CC(=O)N2[C@@H](CO)[C@@H](c3ccc(C#CCc4ccccc4)cc3)[C@@H]2C1 | -7.4*
COc1ccccc1C#Cc1ccc([C@@H]2[C@@H](C#N)N(C(=O)C3CC3)[C@@H]2CO)cc1 | -6.4*
N#C[C@@H]1[C@@H](c2ccc(-c3cncnc3)cc2)[C@H](CO)N1C(=O)C1CCC1 | 4.7
C/C=C/c1ccc([C@H]2[C@@H](CO)N3C(=O)CN(C(=O)Cc4cccnc4)C[C@@H]23)cc1 | -1.7
CCCNC(=O)N1CC(=O)N2[C@H](C1)[C@@H](c1ccc(C#Cc3cccc(F)c3)cc1)[C@@H]2CO | -3
CCCNC(=O)N1[C@H](CNC(C)=O)[C@@H](c2ccccc2)[C@@H]1CO | 3.4
SMILES | IDE exosite inh
CC(C)[C@@H]1CC=CC[C@H](C)Oc2ccccc2C(=O)N(C)[C@@H](Cc2ccccc2)C(=O)N1 (mixture of isomers) | 0.75
N#C[C@H]1[C@@H](c2ccccc2-c2ccc(F)cc2)[C@@H](CO)N1C(=O)Cc1ccccc1 | 3.6
CN1CCCCN2[C@H](C1)[C@@H](c1ccc(-c3ccc(F)cc3)cc1)[C@@H]2CO | -0.96
COc1ccc2c3c([nH]c2c1)[C@H](CO)N(Cc1ccncc1)CC31CN(Cc2ccc(-c3ccccn3)cc2)C1 | -2
O=C(C1CCCCC1)N1CC(=O)N2[C@H](C1)[C@@H](c1ccc(-c3cccnc3)cc1)[C@@H]2CO | -0.83
Cc1cccc(-c2ccc([C@H]3[C@@H](CO)N4CCCCN(C(=O)c5ccc6c(c5)OCO6)C[C@@H]34)cc2)c1 | 3
CC(C)NC(=O)N1CCCCN2[C@H](C1)[C@H](c1ccc(Br)cc1)[C@@H]2CO | 1.6
COc1ccccc1C#Cc1ccc([C@@H]2[C@@H](CO)N3CCCCN(C(=O)C4CCC4)C[C@H]23)cc1 | -8.3*
Cc1cccc(-c2ccc([C@@H]3[C@H](CO)N4CCCCN(C(=O)c5cccnc5)C[C@@H]34)cc2)c1 | -1.4
COc1ccc(-c2ccc([C@@H]3[C@@H](CO)N4C(=O)CN(C(=O)C5CCCC5)C[C@H]34)cc2)cc1 | 0.57
O=C(c1cccc(F)c1)N1CC(=O)N2[C@H](C1)[C@H](c1ccc(-c3ccccc3F)cc1)[C@@H]2CO | 0.93
N#C[C@@H]1[C@@H](c2ccc(-c3cccnc3)cc2)[C@H](CO)N1C(=O)C1CCC1 | 1.9
O=C(NC1CCCC1)N1CCCCN2[C@@H](CO)[C@H](c3ccc(/C=C/c4ccccc4)cc3)[C@@H]2C1 | -15*
OC[C@@H]1[C@@H](c2ccc(Br)cc2)[C@H]2CN(Cc3cncnc3)CCCCN12 | 0.52
Cc1ccccc1-c1ccc([C@@H]2[C@@H](CO)N3CCCCN(C(=O)Nc4ccc(F)cc4)C[C@H]23)cc1 | 1.8
O=C(C1CC1)N1CC(=O)N2[C@@H](CO)[C@H](c3ccc(C#Cc4cccc(F)c4)cc3)[C@@H]2C1 | -5.8*
OC[C@H]1Nc2ccc(C#Cc3ccc(F)cc3)cc2[C@@H]2[C@H]1CCN2Cc1ccc2c(c1)OCO2 | 2.4
CCCC(=O)Nc1ccc2c(c1)C(=O)N(C)[C@H]1CC[C@H](CC(=O)N3CCCCC3)O[C@@H]1CO2 | 0.53
CN(C)CC(=O)N1CC(=O)N2[C@H](CO)[C@@H](c3ccc(/C=C/c4ccccc4)cc3)[C@H]2C1 | -5.6*
O=C(CC1CC1)N1CC(=O)N2[C@@H](CO)[C@@H](c3ccc(C#Cc4cccc(F)c4)cc3)[C@@H]2C1 | -0.61
CCCNC(=O)N1CC(=O)N2[C@H](C1)[C@@H](c1ccc(-c3ccc(F)cc3)cc1)[C@@H]2CO | 0.76
CN(C)C(=O)c1cccc(-c2ccc([C@@H]3[C@@H](C#N)N(C(=O)C4CCCCC4)[C@@H]3CO)cc2)c1 | 4.2
CO[C@H]1CN(C)C(=O)c2cc(NC(=O)c3ccccc3F)ccc2OC[C@@H](C)N(CC2CCOCC2)C[C@H]1C | 0.11
C[C@H]1CN([C@@H](C)CO)C(=O)c2cc(Br)cnc2O[C@H]1CN(C)Cc1ccc(Oc2ccccc2)cc1 | -3.5*
COc1cccc(S(=O)(=O)N2CCCCN3[C@@H](CO)[C@@H](c4ccc(-c5cccnc5)cc4)[C@@H]3C2)c1 | -6.3*
SMILES | IDE exosite inh
COc1ccc(CN(C)C[C@@H]2OCc3cnnn3CCCC(=O)N([C@H](C)CO)C[C@@H]2C)cc1 | -1.5
OC[C@@H]1[C@H](c2ccc(-c3ccccc3F)cc2)[C@@H]2CN(Cc3cncnc3)CCCCN12 | -1.6
N#C[C@H]1[C@H](c2ccc(-c3ccccc3F)cc2)[C@@H](CO)N1C(=O)c1ccccn1 | 0.88
C[C@@H]1CCn2cc(nn2)COC[C@H](Cc2ccccc2)NC1=O | 0.037
O=C1CN(S(=O)(=O)c2ccccc2)C[C@H]2[C@@H](c3ccc(C#Cc4ccccc4)cc3)[C@@H](CO)N12 | 1.6
CCc1cnc(N2[C@@H](C#N)[C@@H](c3ccc(-c4cccc(F)c4)cc3)[C@@H]2CO)s1 | -0.99
CC(C)[C@H]1C(=O)N[C@H](c2cccc(Cl)c2)CC=CC[C@H](C)Oc2ccccc2C(=O)N1C (mixture of isomers) | -0.41
